# Laboratory results taken from the supplement of paper PMC8728848.
# The full list was thinned out, with the strongest signals kept by preference.
# Columns and labels:
# Experiment in all cases: glycan array binding signal (z-score within array); higher = stronger binding
# Conditions in all cases: glycan notation: IUPAC condensed, linker removed
# GalNAc(b1-3)GlcNAc = molecular target: GalNAc(b1-3)GlcNAc
# Procedure, shortened: (§1)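 Arrays were curated from the Consortium for Functional Glycomics database, 3228 in total, and kept only where the protein sequence was available. Binding is expressed as a within-array Z-score. This score was averaged across arrays of the same protein sequence at different concentrations or buffers and across linkers, and negative values can be read as non-binding.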
# GalNAc(b1-4)GlcNAc = molecular target: GalNAc(b1-4)GlcNAc
# Procedure, shortened: as §1
# [1] = molecular target: GalNAc(b1-4)GlcNAc(b1-2)Man
# Procedure, shortened: as §1
# [2] = molecular target: GalNAc(b1-4)GlcNAc(b1-3)GalNAc(b1-4)GlcNAc
# Procedure, shortened: as §1
# GalNAc(b1-4)GlcNAc6S = molecular target: GalNAc(b1-4)GlcNAc6S
# Procedure, shortened: as §1
# GalNAc6S(b1-4)GlcNAc = molecular target: GalNAc6S(b1-4)GlcNAc
# Procedure, shortened: as §1
# [3] = molecular target: GlcNAc(b1-2)Man(a1-3)[GlcNAc(b1-4)][GlcNAc(b1-2)Man(a1-6)]Man(b1-4)GlcNAc(b1-4)[Fuc(a1-6)]GlcNAc
# Procedure, shortened: as §1
# [4] = molecular target: GlcNAc(b1-3)Gal(b1-4)GlcNAc(b1-3)Gal(b1-4)GlcNAc(b1-3)Gal(b1-4)GlcNAc(b1-2)Man(a1-3)[GlcNAc(b1-3)Gal(b1-4)GlcNAc(b1-3)Gal(b1-4)GlcNAc(b1-3)Gal(b1-4)GlcNAc(b1-2)Man(a1-6)]Man(b1-4)GlcNAc(b1-4)[Fuc(a1-6)]GlcNAc
# Procedure, shortened: as §1
# [5] = molecular target: GlcNAc(b1-3)Gal(b1-4)GlcNAc(b1-3)Gal(b1-4)GlcNAc(b1-3)GalNAc
# Procedure, shortened: as §1
# GlcNAc(b1-3)GalNAc = molecular target: GlcNAc(b1-3)GalNAc
# Procedure, shortened: as §1
# GlcNAc(b1-4)GlcNAc = molecular target: GlcNAc(b1-4)GlcNAc
# Procedure, shortened: as §1
# [6] = molecular target: GlcNAc6S(b1-3)Gal(b1-4)GlcNAc
# Procedure, shortened: as §1
# Kdn(a2-3)Gal(b1-4)Glc = molecular target: Kdn(a2-3)Gal(b1-4)Glc
# Procedure, shortened: as §1
# Kdn(a2-6)Gal(b1-4)GlcNAc = molecular target: Kdn(a2-6)Gal(b1-4)GlcNAc
# Procedure, shortened: as §1
# [7] = molecular target: Man(a1-2)Man(a1-6)[Man(a1-3)]Man(a1-6)[Man(a1-2)Man(a1-2)Man(a1-3)]Man
# Procedure, shortened: as §1
# Man(a1-6)Man = molecular target: Man(a1-6)Man
# Procedure, shortened: as §1
# [8] = molecular target: Neu5Ac(a2-3)Gal(b1-3)GalNAc6S
# Procedure, shortened: as §1
# [9] = molecular target: Neu5Ac(a2-3)Gal(b1-4)GlcNAc(b1-2)Man(a1-3)[GlcNAc(b1-4)][Neu5Ac(a2-3)Gal(b1-4)GlcNAc(b1-2)Man(a1-6)]Man(b1-4)GlcNAc(b1-4)GlcNAc
# Procedure, shortened: as §1
# [10] = molecular target: Neu5Ac(a2-6)Gal(b1-4)GlcNAc(b1-2)[Neu5Ac(a2-6)Gal(b1-4)GlcNAc(b1-6)]Man(a1-6)[Neu5Ac(a2-6)Gal(b1-4)GlcNAc(b1-2)Man(a1-3)][GlcNAc(b1-4)]Man(b1-4)GlcNAc(b1-4)GlcNAc
# Procedure, shortened: as §1
# [11] = molecular target: Neu5Ac(a2-6)Gal(b1-4)GlcNAc(b1-3)Gal(b1-4)GlcNAc(b1-3)Gal(b1-4)GlcNAc(b1-2)Man(a1-3)[Neu5Ac(a2-6)Gal(b1-4)GlcNAc(b1-3)Gal(b1-4)GlcNAc(b1-3)Gal(b1-4)GlcNAc(b1-2)Man(a1-6)]GalNAc
# Procedure, shortened: as §1
# [12] = molecular target: Neu5Ac(a2-6)Gal(b1-4)GlcNAc(b1-3)[Neu5Ac(a2-6)Gal(b1-4)GlcNAc(b1-6)]GalNAc
# Procedure, shortened: as §1
# [13] = molecular target: Neu5Ac(b2-6)Gal(b1-4)GlcNAc
# Procedure, shortened: as §1
binder,measurement,setting,value
"rCNL (Clitocybe nebularis), B2ZRS9 (protein) SITPGTYNITNVAYTNRLIDLTGSNPAENTLIIGHHLNKTPSGYGNQQWTLVQLPHTTIYTMQAVNPQSYVRVRDDNLVDGAALVGSQQPTPVSIESAGNSGQFRIKIPNLGLALTLPSDANSTPIVLGEVDETSTNQLWAFESVSAV",glycan array binding signal (z-score),GalNAc(b1-3)GlcNAc,4.24
same,glycan array binding signal (z-score),GalNAc(b1-4)GlcNAc,6.23
same,glycan array binding signal (z-score),[1],6.09
same,glycan array binding signal (z-score),[2],7.74
same,glycan array binding signal (z-score),GalNAc(b1-4)GlcNAc6S,4.96
same,glycan array binding signal (z-score),GalNAc6S(b1-4)GlcNAc,7.28
same,glycan array binding signal (z-score),[3],-0.228
same,glycan array binding signal (z-score),[4],-0.217
same,glycan array binding signal (z-score),[5],-0.218
same,glycan array binding signal (z-score),GlcNAc(b1-3)GalNAc,-0.286
same,glycan array binding signal (z-score),GlcNAc(b1-4)GlcNAc,-0.304
same,glycan array binding signal (z-score),[6],-0.273
same,glycan array binding signal (z-score),Kdn(a2-3)Gal(b1-4)Glc,-0.301
same,glycan array binding signal (z-score),Kdn(a2-6)Gal(b1-4)GlcNAc,-0.285
same,glycan array binding signal (z-score),[7],-0.296
same,glycan array binding signal (z-score),Man(a1-6)Man,-0.294
same,glycan array binding signal (z-score),[8],-0.232
same,glycan array binding signal (z-score),[9],-0.226
same,glycan array binding signal (z-score),[10],-0.222
same,glycan array binding signal (z-score),[11],-0.13
same,glycan array binding signal (z-score),[12],-0.221
same,glycan array binding signal (z-score),[13],-0.31
